Sampled rows, rich in hits. Any-hit rate of the full collection: about 12%.
ROMK primary = human ROMK K+ channel modulation, primary screen; AID 1918; P48048; Tet-inducible ROMK, thallium flux fluorescence; actives lie on both sides; hit rate 2% among 130,000; B-score at 10 µM;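 active = signal ratio slope over the read window, or its plate-corrected B-score, at least 3 SD from the plate mean, either direction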;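 note: B-score of the F/F0 ratio slope over 7 to 12 s after thallium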
Target sequence (P48048 whole entry, looked up): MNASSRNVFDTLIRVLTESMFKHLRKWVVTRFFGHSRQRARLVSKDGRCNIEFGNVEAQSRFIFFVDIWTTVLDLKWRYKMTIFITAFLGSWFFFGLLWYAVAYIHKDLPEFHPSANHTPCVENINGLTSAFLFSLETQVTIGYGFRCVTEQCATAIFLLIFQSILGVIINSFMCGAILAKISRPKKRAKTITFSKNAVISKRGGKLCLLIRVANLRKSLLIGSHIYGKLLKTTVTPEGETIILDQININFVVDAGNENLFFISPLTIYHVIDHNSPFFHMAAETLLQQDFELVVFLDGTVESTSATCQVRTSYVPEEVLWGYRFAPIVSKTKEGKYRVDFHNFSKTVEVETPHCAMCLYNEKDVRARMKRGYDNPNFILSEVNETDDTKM
Insulin prom inh = TRM-6 insulin promoter activity inhibition; hit rate 0.9% among 130,000; TRM-6 cells (human fetal islet line), insulin promoter-eGFP reporter, imaging; reporter expression induced with tamoxifen; inhibition, % at 2 µM;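 active = inhibition above the mean plus 3 SD, with well images judged a real hit on visual review, cut at about 60% in these data, passing the limit was not always enough; inconclusive = inhibition over the cutoff but images rejected on review; inactive = inhibition not above the cutoff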
WT yeast gro inh = growth inhibition of WT yeast, mitochondrial fusion screen; AID 1362; mitochondrial fusion phenotypic screen, WT strain; hit rate 2.1% among 190,000; inhibition, % at 10 µM; in the data active = inhibition above about 58%; tested in S. cerevisiae
Ins promoter up = MIN6 insulin promoter up-regulation | MIN6 insulin promoter-GFP reporter, high-content imaging; active compounds read high | z-score at 5 µM | hit rate 0.3% among 190,000 | AID 1625;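 active = z-score above 3 at 5 µM with at least 500 cells counted in the well; inconclusive = wells under 500 cells, flagged as cytotoxic or low count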
KCC2 mod = KCC2 (human) Cl- transport modulation | KCC2 cells, thallium flux FluoZin-2 fluorescence | hit rate 2.2% among 190,000 | B-score of Tl+ flux slope (higher = more flux/activation; lower = inhibition) at 10 µM | AID 1456 | Q9H2X9;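 active = thallium flux slope and its plate-corrected score both differing from the plate sample mean at a set confidence after two filtering rounds, in either direction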;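 note: slope of fluorescence scaled to starting intensity during 10 to 20 s after thallium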
Lmaj promast = Leishmania major promastigote growth inhibition; Leishmania major promastigotes, resazurin fluorescence viability; inhibition, % at 10 µM; hit rate 9% among 200,000; in the data active = inhibition above about 50%;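 note: promastigotes grown with compound for 44 hours at 28 °C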
KCC2 sec1 = KCC2 (human) modulation, secondary assay; normalised thallium flux (F/F0 slope) at 10 µM; AID 1713; shares compounds with KCC2 mod; hit rate 15% among 3,700; HEK293-KCC2, thallium flux, FluoZin2 fluorescence; active compounds read high;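 active = thallium flux slope above the same plate's solvent-only control mean plus 3 SD; inconclusive = the two replicate wells disagree; inactive = no significant difference from solvent-only control wells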
KCC2 bumet counter = thallium flux despite bumetanide block in KCC2 cells, secondary assay 3; hit rate 49% among 3,700; shares compounds with KCC2 mod; normalized thallium flux at 10 µM; HEK293-KCC2 + bumetanide/ouabain, thallium flux FluoZin2; active compounds read high; AID 1714;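 active = thallium entry rate above the same plate's blocked-transporter control wells by more than 3 SD; inconclusive = the two repeat wells disagree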;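 note: raw slope of fluorescence over initial fluorescence between 10 and 20 s after thallium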
KCC2 sec2 = KCC2 (human) modulation, second secondary assay. AID 1715. HEK293-KCC2, thallium flux FluoZin2 fluorescence; actives lie on both sides; F/F0 rise rate, 10–20 s post-thallium. hit rate 23% among 3,700. normalized thallium flux at 10 µM. shares compounds with KCC2 mod;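 active = thallium flux slope more than 3 SD above or below the plate's solvent-only control mean, mostly below; inconclusive = the two repeat wells disagreed; inactive = no significant shift from solvent-only controls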;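 note: raw slope with 0.1% DMSO as baseline and bumetanide as block control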
HEK counter1 = acts in parental HEK cells, KCC2 counter-screen. shares compounds with KCC2 mod. HEK293 parental cells, thallium flux FluoZin2, ouabain; baseline-ratio fluorescence slope, 10–20 s after thallium. thallium flux rate (normalised fluorescence) at 10 µM. hit rate 46% among 3,700. AID 1716;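 active = thallium flux rate significantly above the same plate's solvent-only control wells, beyond their mean plus 3 SD; inconclusive = the two replicate wells gave conflicting results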
KCC2 ouabain = KCC2 (human) modulation, ouabain retest; hit rate 48% among 3,700; HEK293-KCC2, thallium flux FluoZin2 fluorescence; bidirectional: low = inhibitor, high = activator; raw Tl+ flux slope (below DMSO = inhibition, above = activation) at 10 µM; shares compounds with KCC2 mod; AID 1717;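 active = thallium flux slope beyond 3 SD from same-plate DMSO control mean in most replicates, usually higher, sometimes lower; inconclusive = repeat tests gave conflicting results; inactive = no significant difference from controls in most replicates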;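 note: slope of initial-normalized fluorescence between seconds 10 and 20 after thallium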
HEK293 Tl flux2 = parental HEK flux effect, counter-screen 2. shares compounds with KCC2 mod. HEK293 parental, thallium flux FluoZin-2 fluorescence slope. thallium flux slope at 10 µM. hit rate 33% among 3,700. AID 1718;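 active = thallium flux slope above the same plate's solvent-control mean plus 3 SD in both duplicate wells; inconclusive = duplicate wells that disagreed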;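 note: run without ouabain in cells lacking the KCC2 cotransporter; slope of fluorescence scaled to its starting value between 10 and 20 s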
The depositor's hits bear a star; ? = inconclusive; nt = not tested or not shown.

SMILES	ROMK primary	Insulin prom inh	WT yeast gro inh	Ins promoter up	KCC2 mod	Lmaj promast	KCC2 sec1	KCC2 bumet counter	KCC2 sec2	HEK counter1	KCC2 ouabain	HEK293 Tl flux2
CC1(C)CC(=O)C(C(C2=C(O)CC(C)(C)CC2=O)c2ccco2)C(=O)C1 (stereo not given)	-0.05	nt	16	-0.36	-1.7	-6	nt	nt	nt	nt	nt	nt
CCN1C/C(=C/c2ccc(N3CCOCC3)cc2)C(=O)/C(=C/c2ccc(N3CCOCC3)cc2)C1	nt	nt	14	0.95	-5.4*	100*	0.0036*	0.0016*	0.03*	?	0.0089*	0.011
C=CCNC(=S)NC(=O)c1oc2ccccc2c1C	0.78	nt	27	0.93	11*	-4	0.011	0.035*	0.034	0.021*	0.042*	0.012*
Cc1ccccc1OCc1n[nH]c(=S)n1-c1ccccc1	0.12	nt	-1	0.37	nt	6	nt	nt	nt	nt	nt	nt
COc1ccc(NC(=O)CCCCCN2C(=O)CCC2=O)cc1Cl	2	36	-13	nt	nt	9	0.0091	?	0.034	0.0085	0.023	0.011
O=C(CN1CCN(c2ncc(C(F)(F)F)cc2Cl)CC1)NCCNc1ncc(C(F)(F)F)cc1Cl	1	nt	-2	0.05	0.45	6	nt	nt	nt	nt	nt	nt
COc1ccc(-c2ccc(OC)cc2C(=O)O)cc1	0.17	6	-12	nt	-0.36	1	nt	nt	nt	nt	nt	nt
CCn1c(=S)[nH]c2cc(Cl)ccc21	0.39	nt	nt	nt	10*	nt	?	0.024*	?	0.022*	0.031*	0.019*
CSc1nc(C)cc(Oc2ccc(OCCOc3ccccc3)nn2)n1	nt	-58	3	-0.35	-5.9*	0	0.008	0.0057	0.029	0.0065	0.016*	0.0098
COc1ccc(N(CC(=O)NCCSCc2ccco2)S(=O)(=O)c2ccc(C)cc2)cc1	0.016	nt	-6	-0.55	-2.8	1	nt	nt	nt	nt	nt	nt
COCCCNC(=O)Cc1ccccc1OC	-0.15	6	-18	0.66	-0.43	-7	nt	nt	nt	nt	nt	nt
CCn1cc(C(=O)O)c(=O)c2cnc(N3CCN(C(=S)Nc4ccccc4C(F)(F)F)CC3)nc21	-0.69	nt	nt	nt	-0.32	nt	nt	nt	nt	nt	nt	nt
S=c1[nH]nc(CCc2ccc(Cl)cc2)o1	nt	10	19	0.98	-7.8*	37	0.01	0.007	0.023*	0.0074	0.04*	0.01
CCOC(=O)c1c(NC(=O)CC2SC(N)=NC2=O)sc2c1CCCC2 (stereo not given)	nt	-18	10	-0.62	-3.8*	1	0.0066	0.0047	0.03	?	0.019	0.0098
Cc1cc(C(=O)COC(=O)CC2Sc3ccccc3NC2=O)c(C)n1-c1ccc(Br)cc1 (stereo not given)	-0.013	29	52	0.05	-0.063	42	nt	nt	nt	nt	nt	nt
O=C(Cc1ccc(Cl)cc1)NNC(=S)NC(=O)c1cccs1	nt	nt	nt	-0.42	29*	nt	0.0084	0.045*	0.037*	0.034*	0.037*	0.027*
CC(C)(O)C(=O)NNC(=S)Nc1cccc(C(F)(F)F)c1	1	nt	-5	-0.31	-0.012	3	nt	nt	nt	nt	nt	nt
COc1ccccc1/C=C(\NC(=O)c1ccc(OC)c(OC)c1)C(=O)Nc1cc([N+](=O)[O-])ccc1C	0.011	3	8	nt	5.2*	-3	0.015	0.0045	0.028	0.0068	0.017	0.0095
CCN1CCN(c2nc3c(C)cccn3c(=O)c2/C=C(\C#N)S(=O)(=O)c2ccc(C)cc2)CC1	-2.3	36	-31	-0.67	nt	-3	nt	nt	nt	nt	nt	nt
S=c1[nH]nc(COc2ccccc2)n1/N=C/c1cccs1	nt	nt	19	0.12	2.5	-7	nt	nt	nt	nt	nt	nt
COC(=O)C1CC(O)CN1C(=O)NC1CCCCC1 (stereo not given)	0.86	0	-1	nt	0.34	-5	nt	nt	nt	nt	nt	nt

High-throughput results as filed in PubChem BioAssay.
